GCN5L2 inh: qHTS Assay for Inhibitors of GCN5L2; Histone acetyltransferase KAT2A (Homo sapiens), Q92830; GCN5L2 HAT assay, ThioGlo1 CoA-SH fluorescence; Potency, µM (doses to about 58.9 µM), without a hit: at the top dose activity change, negative = inhibition, actives largely listed as inhibitors; 390,000 compounds, 0.21% hits; AID 504327, 2011; further: potency means the concentration at half of the fitted maximal effect
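GCN5L2 (20 nM) in 50mM HEPES pH 7.5, 0.1mM EDTA, 0.01% Tween-20 preincubated 15 min with compounds at room temperature. Reaction started with H3(1-25) 75uM, acetyl-CoA 70uM, ThioGlo1 50uM; CoA-thiol fluorescence (Ex340/Em540) read at 0 and 20 min.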
TrxR1 substrate: qHTS Assay for Substrates of Mammalian Selenoprotein Thioredoxin Reductase 1 (TrxR1): qHTS; Thioredoxin reductase 1, cytoplasmic (Rattus norvegicus), O89049; Potency, µM (highest dose often 114 µM), for the others: at the highest dose activity change, negative = substrate turnover; AID 588456, 2011; purified TrxR1 substrate turnover, NADPH consumption readout; 390,000 compounds, 0.01% hits; further: potency means the concentration at half of the fitted maximal effect; nearly all actives have a fitted effect of over 50% in size
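Rat TrxR1, dispensed at 90 nM, was prereduced with 400 uM NADPH (final) for 5 min at ~22 deg C, then incubated with compound 15 min before 400 uM selenite. A first-read NADPH fluorescence drop versus no-compound background flagged substrates.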
TrxR1 inh: qHTS Assay for Inhibitors of Mammalian Selenoprotein Thioredoxin Reductase 1 (TrxR1): qHTS | 390,000 compounds, 1% hits | recombinant rTrxR1, NADPH fluorescence consumption, selenite substrate | Potency, µM (top dose mostly 114 µM), for the others: top-dose activity change, negative = inhibition, hits mostly inhibitors; further: potency means the concentration at half of the fitted maximal effect; nearly all actives have a fitted effect of over 65% in size
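Rat TrxR1 (90 nM in the dispensed reagent) was pre-reduced with 400 uM NADPH for 5 min at room temperature, then incubated with compound for 15 min. After 400 uM selenite was added, NADPH fluorescence (Ex 340/Em 450 nm) was followed for 8 min.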
Giardia killer: Small Molecules that selectively kill Giardia lamblia: qHTS. 340,000 compounds, 0.15% hits. activity change, % at 7.66 µM, hits read low. Giardia lamblia trophozoite viability. AID 540267, 2011; in the data active means activity change below about -80%; inconclusive means between about -30% and that limit;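 further: parasites exposed to compound for two days anaerobically before the ATP read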
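Giardia lamblia trophozoites (100 cells/well) were incubated with compounds for 48 h at 37 deg C under anaerobic conditions. Viability was read as ATP content by one-step luminescence after 15-30 min at room temperature.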
Pin1 inh: qHTS Assay to Find Inhibitors of Pin1. 390,000 compounds, 0.009% hits. Pin1 FP peptide displacement, HiFluor488, 10 min. Potency, µM (doses to about 115 µM), inactives show top-dose activity, negative = inhibition, most hits filed as inhibitors. AID 504891, 2011. Peptidyl-prolyl cis-trans isomerase NIMA-interacting 1 (Homo sapiens), Q13526; active means well fitted inhibition curve with a large enough effect in the polarisation, with a control signal flat, not every such curve was filed as active; inconclusive means small, poorly fitted or top-dose-only effect, or effect the other way, or a change in a side signal; inactive means no such curve, though single readings can be large or run the other way; the % refers to the polarisation; further: potency means the concentration at half of the fitted maximal effect
Target sequence (Q13526 whole entry, looked up): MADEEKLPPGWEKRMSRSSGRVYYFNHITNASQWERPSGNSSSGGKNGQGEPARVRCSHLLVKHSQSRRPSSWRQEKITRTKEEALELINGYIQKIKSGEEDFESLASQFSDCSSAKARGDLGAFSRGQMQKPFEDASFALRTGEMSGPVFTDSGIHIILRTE
GALK inh: qHTS Assay for Inhibitors of Human Galactokinase (GALK). P51570. 270,000 compounds, 0.007% hits. Purified GALK, Kinase-Glo residual ATP luminescence. Potency, µM (series often up to 57.5 µM), for the others: top-dose activity change, negative = inhibition, actives largely listed as inhibitors; further: potency means the concentration at half of the fitted maximal effect
Target sequence (P51570 whole entry, looked up): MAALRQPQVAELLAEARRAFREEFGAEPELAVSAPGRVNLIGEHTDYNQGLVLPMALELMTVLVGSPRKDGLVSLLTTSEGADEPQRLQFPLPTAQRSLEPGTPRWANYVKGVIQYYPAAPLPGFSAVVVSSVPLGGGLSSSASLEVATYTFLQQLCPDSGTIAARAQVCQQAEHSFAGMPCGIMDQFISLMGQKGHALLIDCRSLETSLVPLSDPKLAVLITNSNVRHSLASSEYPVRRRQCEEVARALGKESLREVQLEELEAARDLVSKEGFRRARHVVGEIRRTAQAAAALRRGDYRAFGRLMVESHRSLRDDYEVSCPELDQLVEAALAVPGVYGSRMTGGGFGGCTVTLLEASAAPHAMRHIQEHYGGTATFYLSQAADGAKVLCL
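Human GALK (5 nM) with 35 uM ATP and 100 uM galactose in 20 mM HEPES pH 8.0, 5 mM MgCl2, 60 mM NaCl, 1 mM DTT, 0.01% BSA. After 1 h at room temperature, leftover ATP was read by Kinase-Glo Plus luminescence.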
Numbers without * were called inactive; ? = inconclusive; / = no result given; ! = not active in a repeat; [ ] = another dose, or the depositor's remark. The list is not random: actives were taken first. Their share in the collection is about 1.3%. Unless noted, the call rests on the fitted dose curve; in most records, active means well fitted curve in the direction sought with a large enough effect; inconclusive means small, poorly fitted or top-dose-only effect, or another doubt; inactive means no such curve, though single readings can be large; an effect the other way counts as inactive or inconclusive. On the % scale 0 is the no-effect control and ±100 the full control effect.

SMILES | GCN5L2 inh | TrxR1 substrate | TrxR1 inh | Giardia killer | Pin1 inh | GALK inh
CCN(CC)CCCNC(=O)/C=C/C(=O)O | 1% | 19%[57.1 µM] | 2.8µM* | -11 | 1% | 0%
O=C(CCNS(=O)(=O)c1cccc(Cl)c1)OCC(=O)N1CCN(C(=O)c2ccco2)CC1 | 0% | 11% | 50µM* | -3 | -2% | /
CC(C)C(OC(=O)CNC(=O)c1ccccc1)C(=O)Nc1cc(C(F)(F)F)ccc1Cl (stereo not given) | / | / | / | / | 1% | /
COCCn1nnnc1C(c1cc2cc(C)ccc2[nH]c1=O)N1CCCCCC1 (stereo not given) | -17% | 6% | 4.5µM* | -7 | -5% | 0%
N#Cc1ccc(C(=O)CN2CCN(c3ccccc3)CC2)cc1 | -1% | 6% | 50µM* | 0 | 0% | -1%
O=C1OCCN1C(=O)[C@H]1[C@H](c2ccccc2)C(c2cccc(Cl)c2)=NN1c1ccc(Br)cc1 | 22µM* | 147% | 160% | -19 | 3% | /
N#Cc1cc(O)c(-n2nnc3ccccc32)cc1C#N | -3% | -1% | -8% | -7 | -11% | 5%
COc1cccc(-c2nc(CS(=O)CC(=O)NC(C)CCc3ccccc3)c(C)o2)c1 (stereo not given) | -4% | 2% | 28µM* | 12 | 4% | -5%
COc1ccc(CC(=O)Nc2nccs2)cc1OC | 3% | -1% | -6% | 10 | 2% | /
Cc1ccc2occ(/C=N/NC(=O)[C@@H](N)Cc3ccccc3)c(=O)c2c1 | -6% | 1%[57.1 µM] | 15%[57.1 µM] | -13 | 6% | /
O=[N+]([O-])c1cccc(C2Nc3cccc4cccc(c34)N2)c1 | 38% | -8% | 50µM* | 5 | -9% | -4%
CCNc1nc(N2CCCN(C)CC2)nc2cc(OC)c(OC)cc12 | / | 31% | -26% | / | / | /
Cc1ccc(CNC(=O)CSc2ncc3c(n2)-c2ccc(Cl)cc2N(Cc2ccccc2)S3(=O)=O)cc1 | -13% | 4%[57.1 µM] | 12%[57.1 µM] | / | 0% | /
Cc1nnsc1NC(=O)OCc1ccc(Cl)cc1Cl | 11µM* | -4% | -3% | 5 | 0% | -2%
COc1ccc(OCc2cc(C(=O)NCc3cccc(C)n3)no2)c(Cl)c1 | -18% | -12% | -15% | -1 | 3% | 7%
CCOc1ccc(C(=O)C(CCC(CN(C)C)C(=O)c2ccc(OCC)cc2)CN(C)C)cc1 (stereo not given) | -2% | -10% | 2.8µM* | -9 | -1% | 0%
Cc1ccc(-c2cc(-c3ccc(C)o3)nc(N)c2C#N)cc1 | ? | 78% | 50µM* | -9 | ? | -1%
CC(=O)Nc1sc2c(c1-c1nccs1)CCNC2 | / | / | / | / | 25% | /
COc1cc(/C=N/N2C(=O)CSC2=S)cc(Br)c1O | -8% | 6%[57.1 µM] | -52% | -6 | ? | 1%
Cc1ccc(-n2c(SCC(=O)NCc3ccco3)nnc2-c2cccnc2)c(C)c1 | -8% | -2% | 56µM* | 15 | 0% | -2%
COc1ccc(C(=O)N(Cc2ccccc2)Cc2ccccc2)c(O)c1 | / | / | / | / | -2% | /
Cc1cccc(-c2nc(CS(=O)CC(=O)NCCc3ccccc3)c(C)o2)c1 (stereo not given) | -3% | 2% | 7% | -11 | 8% | 2%
CCn1c2ccccc2c2cc(NC(=O)c3ccc(Br)o3)ccc21 | -9% | 8%[57.1 µM] | 18µM* | 12 | ? | 0%
O=C(COC(=O)c1ccc([N+](=O)[O-])cc1)Nc1cccnc1Cl | / | 4% | 10% | 4 | -3% | /
COC1(OC)C=CC(=O)C=C1NC(=O)c1ccccc1OC(C)=O | / | -5%[57.1 µM] | 13µM* | -19 | -2% | /
SMILES | GCN5L2 inh | TrxR1 substrate | TrxR1 inh | Giardia killer | Pin1 inh | GALK inh
CCCOc1ccc(N2C(=O)CC(N3CCN(c4ccc([N+](=O)[O-])cc4)CC3)C2=O)cc1 (stereo not given) | ? | -2% | 15% | 8 | 15% | /
COc1ccc(C(=O)C(CN2CCCC2)c2ccccc2)cc1 (stereo not given) | 0% | -14% | -31% | -13 | -1% | 9%
CCOC(=O)c1sc(=S)n(-c2ccc(OC)cc2)c1C | -5% | 0%[57.1 µM] | 3%[57.1 µM] | 6 | -3% | 1%
O=C(CCOc1ccccc1)N(Cc1cccnc1)c1nc2ccc(F)cc2s1 | -4% | 3%[57.1 µM] | 7.1µM* | / | 5% | /
CCOC(=O)c1[nH]c2ccccc2c1NC(=O)c1ccc(S(=O)(=O)N(C)C)cc1 | -3% | 0% | 16% | -20 | -1% | /
COc1cccc(-c2cc(C(=O)N/N=C/c3ccco3)c3ccccc3n2)c1 | ? | -9% | -7%[57.1 µM] | 1 | 12% | -2%
CC1=C(CC(=O)O)c2cc(F)ccc2/C1=C\c1ccc(S(C)(=O)=O)cc1 | -12% | 9%[57.1 µM] | 15%[57.1 µM] | / | / | /
CC(=O)CCS(=O)(=O)c1ccc(Oc2ccc(S(=O)(=O)CCC(C)=O)cc2)cc1 | -4% | -2% | 50µM* | 4 | 1% | 0%
Cc1cccc(-n2c(SCC(=O)NCc3ccco3)nnc2-c2ccco2)c1 | -5% | 9% | -16%[57.1 µM] | -16 | ? | 0%
O=C1CC(N2CCN(c3ccccn3)CC2)C(=O)N1CC(c1ccccc1)c1ccccc1 (stereo not given) | -20% | -6% | 25µM* | -5 | -1% | -2%
O=C(CCNC(=O)c1ccc(Cl)cc1)Nc1ccc(S(=O)(=O)N2CCCCC2)cc1 | 0% | 7%[57.1 µM] | 15%[57.1 µM] | -2 | -1% | /
O=C(Nc1nc(-c2cc3ccccc3o2)cs1)c1ccc(S(=O)(=O)N2CCCC2)cc1 | -3% | 11% | 79µM* | -1 | 82% | 1%
CN(C)CC/C=C1\c2ccccc2COc2ccccc21 | -4% | 6%[57.1 µM] | 32µM*! | -8 | 19% | -2%
COc1ccccc1N1C(=O)C=C(Sc2nc(C)cc(C)n2)C1=O | -10% | 11%[11.4 µM] | 2.8µM* | -12 | -14% | 1%
COc1cc(/C=C2\C(=O)ON=C2c2ccc(Cl)cc2)ccc1O | / | -1% | 20µM* | 13 | 2% | /
COC(=O)CNC(c1ccccc1)c1cc(Br)ccc1NC(=O)CCN1CCOCC1 (stereo not given) | -2% | 0% | 2.2µM* | 4 | -2% | -1%
CCS(=O)(=O)c1nc(S(=O)(=O)c2ccc(Cl)cc2)c(N2CCOCC2)s1 | -1% | -7% | ? | -2 | -6% | 1%
